Screening data: PubChem, National Center for Advancing Translational Sciences (NCATS)
A selection: hits, their analogues and other compounds. The true share with any hit is near 3.3%.
PI5P4K alpha inh – PI5P4K alpha (human) kinase inhibition. PI5P4Kalpha enzyme, ADP-Glo luminescence, 60 min; stronger effect = lower value. max response, %. 330,000 tested, 1.2% active; active = max response of -50% or lower; inconclusive = between -30% and -50%; inactive = -30% or higher; note: value at the top dose of about 77 µM; % is set by controls: 0 for no effect and ±100 for the full control effect
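Quantitative HTS of the MLSMR library against PI5P4Kalpha with substrate. ATP added last at 5 microM final; room temperature, 60 minutes. Remaining ATP depleted, ADP converted and read as luminescence.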
DRD3 agonist – D3 dopamine receptor (human) agonism; P35462; D3R DiscoveRx beta-arrestin cells, luminescence, 90 min; max activation, %; 410,000 tested, 0.58% active; in the data active = max activation above about 30%; note: 0% is about no effect
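Agonist mode: compounds and dopamine controls were applied to plated cells for 90 min at 37 degrees C after an overnight attachment at 1500 cells/well. Luminescent read-out followed 30 - 60 minutes at room temperature with DiscoveRx detection reagent.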
PI4K2A block – PI4K2A (human) kinase inhibition | Q9BTU6 | purified PI4K2A, ADP-Glo luminescence, 1 h; stronger effect = lower value | activity change, negative = inhibition, % at 76.9 µM | 420,000 tested, 0.13% active | AID 1346378; in the data active = activity change below about -50%; inconclusive = mostly about -30% to -49%;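 note: -100% = wells without enzyme as full effect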
Target sequence (Q9BTU6 whole entry, looked up): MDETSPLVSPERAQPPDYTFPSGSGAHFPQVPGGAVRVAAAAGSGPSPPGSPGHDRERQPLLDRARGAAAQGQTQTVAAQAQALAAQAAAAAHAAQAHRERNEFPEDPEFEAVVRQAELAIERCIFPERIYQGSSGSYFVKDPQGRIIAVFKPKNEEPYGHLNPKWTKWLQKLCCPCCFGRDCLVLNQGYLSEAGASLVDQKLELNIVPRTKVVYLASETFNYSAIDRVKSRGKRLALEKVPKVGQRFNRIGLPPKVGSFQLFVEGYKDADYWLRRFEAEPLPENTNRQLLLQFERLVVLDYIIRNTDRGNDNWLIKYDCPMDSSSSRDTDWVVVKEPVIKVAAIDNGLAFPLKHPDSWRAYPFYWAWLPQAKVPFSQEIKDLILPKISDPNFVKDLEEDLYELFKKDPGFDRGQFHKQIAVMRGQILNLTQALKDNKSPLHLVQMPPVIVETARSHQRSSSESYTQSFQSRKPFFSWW
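Compounds are screened against recombinant PI4K2A using PI as substrate and ATP, the latter dispensed at 300 microM. Reactions run one hour at ambient temperature before ADP-Glo detection; full inhibition defined by wells lacking enzyme.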
D3 antag – blocks the human D3 dopamine receptor; 360,000 tested, 2.5% active; AID 652054; D3R cells, DiscoveRx beta-arrestin luminescence, antagonist mode; stronger effect = lower value; P35462; max response, negative = inhibition, %; in the data active = max response below about -50%; inconclusive = no clear call, values can overlap the other calls; note: % is set by controls: 0 for no effect and ±100 for the full control effect
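Cells expressing the human receptor were seeded at 1500 cells/well, incubated overnight at 37 degrees C in 5% CO2, then exposed to library compounds with dopamine controls for 90 minutes at 37 degrees C before luminescent detection.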
LDHA inh – blocks human lactate dehydrogenase A | activity change, % (values are at about 110 or 230 µM) | AID 1347041 | purified LDHA, NADH/diaphorase-resazurin fluorescence; stronger effect = lower value | 480,000 tested, 0.15% active | P00338; in the data active = activity change below about -30%; inconclusive = mostly about -25% to -30%;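 note: plate controls were DMSO wells for no effect and wells without enzyme for full effect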
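Human LDH5 (2 nM) was incubated with 0.06 mM NADH and 0.2 mM pyruvate for 5 min at room temperature in Tris pH 7.4. Remaining NADH was coupled through diaphorase/resazurin, and resorufin fluorescence was read at 0 and 20 min.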
Starred values were filed as active, the others as inactive; ? = inconclusive; · = no result given.

SMILES	PI5P4K alpha inh	DRD3 agonist	PI4K2A block	D3 antag	LDHA inh
CC1CCCN(CCCNC(=O)c2nn(C)c3c2CSc2ccccc2-3)C1 (stereo not given)	-10	-17	3	-66*	-1
CC(OC(=O)c1ccc(C(=O)OC(C)C(N)=O)cc1)C(N)=O (stereo not given)	·	·	·	·	4
O=S(=O)(Nc1ccc(-n2cccc2)cc1)c1ccc(Cl)cc1Cl	2	-1	-2	-53*	-6
CC1(C)[C@@H](O)CC[C@]2(C)C3C(O)C=C4[C@H]5C[C@@](C)(CO)CC[C@]5(C)CC[C@]4(C)[C@]3(C)CC[C@@H]12 (stereo not given in full)	-62*	65*	1	53	0
Cn1c(=O)cc(SCC(=O)NCc2ccc(F)cc2)c2ccccc21	5	10	5	6	-1
CCc1ccc(Nc2n[n+](-c3ccccc3)c(-c3c(Cl)cccc3Cl)s2)cc1	-80*	-30	-3	-5	-2
COc1ccc(C(=O)COC(=O)CCn2c(C)csc2=O)c(OC)c1	-65*	10	-11	29	-2
CCCCN(C(=O)c1cc(=O)[nH]c2ccccc12)c1c(N)n(CCC)c(=O)[nH]c1=O	0	7	6	10	-9
O=C(CCN1CCOCC1)Nc1ccc(F)cc1	2	2	6	10	1
O=C(CCCC(=O)N1CCC(c2noc3ccc(F)cc23)CC1)N1CCSCC1	·	·	·	·	3
COc1cc(/C(C)=N/O)ccc1OC(F)F	·	·	·	·	10
Cc1cc(C)cc(C(=O)NCC(=O)OCc2ncc(-c3ccccc3)o2)c1	·	·	·	·	3
CCCCN(C(=O)c1ccccc1F)c1c(N)n(CCC)c(=O)[nH]c1=O	1	33*	-2	2	-4
CC1=NN(c2ccc(C)cc2)C(=O)/C1=C/c1ccc(-c2cc([N+](=O)[O-])ccc2O)o1	-94*	4	-28	7	1
COc1cc(OC)c(-c2c3cc(O)c(=O)cc-3oc3cc(O)c(O)cc23)cc1OC	-30	-26	-17	-77*	30
Cn1c(=O)c2c(ncn2CC(=O)OCC(=O)c2ccc(Br)cc2)n(C)c1=O	-57*	-9	0	-11	-5
CCN(Cc1ccccc1)c1ccc(N=Nc2nn(C)c(C)c2[N+](=O)[O-])cc1	-10	-12	-2	-51*	2
COc1cc(OC)nc(Nc2nc(C(N)c3ccccc3)cs2)n1 (stereo not given)	0	3	-2	11	-3
CCOC(=O)C1CCCN(C(=O)c2cc(F)cc(F)c2)CC1 (stereo not given)	1	2	2	4	-7
COc1ccc(/C(O)=C2\C(=O)C(=O)N(Cc3ccco3)C2c2cccnc2)cc1F (stereo not given)	·	·	·	·	3
CC1CCN(CCCNC(=O)c2cc3sccc3n2C)CC1	·	-32	-1	-86*	4
CCCCN(CC)S(=O)(=O)c1ccc(C(=O)Nc2nnc(-c3cccs3)o2)cc1	-17	1	-4	-57*	-3
O=C(CN(c1ccc(F)c(Cl)c1)S(=O)(=O)c1ccccc1)NCc1ccncc1	·	·	·	·	9
CCOC(=O)c1ccc(NC(=O)Cn2nc(C)c3ccccc3c2=O)cc1	0	4	3	7	-3
Cc1cc(C)c(CN2CCC(n3nccc3NC(=O)c3ccccc3Cl)CC2)cc1C	-4	-12	-1	-52*	-3
SMILES	PI5P4K alpha inh	DRD3 agonist	PI4K2A block	D3 antag	LDHA inh
c1csc(C2NCCc3sccc32)c1 (stereo not given)	·	·	·	·	7
O=S(=O)(C/C(=C/CO)S(=O)(=O)c1ccccc1)c1ccccc1	·	-34	-3	-59*	-1
NNc1nc(Nc2ccc([N+](=O)[O-])cc2)nc(N2CCCCCC2)n1	-5	-25	-1	-52*	-8
O=C(Nc1ccccc1)Nc1c(N2CCCC2)c2ccccc2oc1=O	·	·	·	·	-6
COCCN1CCN(C(=O)c2cc(COc3ccc(F)cc3F)on2)CC1	-2	-6	-7	1	-56*
CCCCC1=CC2=C(c3ccco3)C(=O)C(C)(OC(=O)c3ccc(OC)cc3)C(=O)C2=CN1CC1CC1 (stereo not given)	?	-36	-8	-64*	5
COc1ccc(NC(=O)c2cc(OC)nc3ccccc23)cc1	·	·	·	·	-5
COc1cc(/C=C2\SC(=S)N(NS(=O)(=O)c3ccccc3)C2=O)ccc1O	-61*	-1	-5	-5	3
COc1cc2[nH]c(-c3ccc(C)cc3)cc(=O)c2cc1OC	-7	-68	2	-112*	-2
